Compound activity (PubChem)
D2 PAM-1 = Beta-Arrestin HTS for Positive Allosteric Modulators of the Human D2 Dopamine Receptor: Potentiators; 360,000 tested, 0.23% active; DiscoveRx D2 beta-arrestin cells, luminescence, 90 min; 100% = 57 uM dopamine signal; potentiation, % (no concentration beside the values); in the data active means potentiation above about 50%; inconclusive means mostly about 30% to 49%
Target sequence (P14416 whole entry, looked up): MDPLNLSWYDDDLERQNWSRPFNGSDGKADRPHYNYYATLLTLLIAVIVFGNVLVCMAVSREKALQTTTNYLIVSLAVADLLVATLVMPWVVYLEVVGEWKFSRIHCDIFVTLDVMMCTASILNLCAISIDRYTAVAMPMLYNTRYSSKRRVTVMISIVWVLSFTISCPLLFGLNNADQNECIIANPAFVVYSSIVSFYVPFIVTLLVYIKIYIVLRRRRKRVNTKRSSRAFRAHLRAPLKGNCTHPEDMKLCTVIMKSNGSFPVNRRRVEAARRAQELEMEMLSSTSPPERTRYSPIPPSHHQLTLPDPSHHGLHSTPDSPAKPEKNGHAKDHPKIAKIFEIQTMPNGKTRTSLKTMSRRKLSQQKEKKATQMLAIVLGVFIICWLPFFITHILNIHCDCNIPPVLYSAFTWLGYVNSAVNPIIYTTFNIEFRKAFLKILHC
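PathHunter beta-arrestin assay in DiscoveRx D2 cells. Compounds were added with an EC20 of dopamine (50 nM final) for 90 min at 37 deg C. Luminescence was read 1 h after detection reagent, with 57 uM dopamine as the EC100 control.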
D2 ag-1 = Beta-Arrestin HTS for Positive Allosteric Modulators of the Human D2 Dopamine Receptor: Agonists; D(2) dopamine receptor (Homo sapiens), P14416; DiscoveRx PathHunter D2 beta-arrestin, luminescence, 90 min; 100% = 57 uM dopamine signal; activation, % (no concentration beside the values); 360,000 tested, 0.084% active; in the data active means activation above about 40%; inconclusive means between about 15% and that limit
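DiscoveRx PathHunter D2 beta-arrestin cells (2,100/well) attached overnight, then compound-stimulated 90 min at 37 C in HBSS/10 mM HEPES/0.1% Tween-20 buffer; beta-galactosidase complementation read by luminescence after 1 h at ambient temperature. Dopamine 57 uM final (EC100) as control.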
D2 PAM-2 = HTS Assay for Positive Allosteric Modulators of the Human D2 Dopamine Receptor: Primary Screen for Potentiators; D(2) dopamine receptor (Homo sapiens), P14416; 340,000 tested, 0.34% active; HEK293 T-REx D2, calcium flux, EC20 dopamine potentiation; potentiation, % at 10 µM;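 active means potentiation over 3 SD above the plate norm, cut at about 30% in these data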; further: 0% is about no effect
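Potentiation of an EC20 dopamine calcium response is measured in a force-coupled, tetracycline-inducible Hek293 Trex D2 line. Compound-only kinetic reads over 180 s flag agonists before dopamine addition.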
D2 antagonist = HTS Assay for Allosteric Antagonists of the Human D2 Dopamine Receptor: Primary Screen for Antagonists; D(2) dopamine receptor (Homo sapiens), P14416; HEK293 TREx D2 cells, calcium flux, dopamine EC80; 340,000 tested, 2% active; inhibition, % at 10 µM; in the data active means inhibition above about 30%; inactive means below that, where a call was filed; further: 0% is about no effect
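Dopamine at EC80 is the agonist stimulus; test compounds precede it by 180 s. Calcium flux read kinetically in a force-coupled, inducible HEK293 T-REx D2 cell line.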
D2 ag-2 = HTS Assay for Allosteric Agonists of the Human D2 Dopamine Receptor: Primary Screen for Agonists | HEK293 T-REx D2 cells, calcium flux agonist mode | activation, % at 2 µM | AID 485358, 2010 | 340,000 tested, 0.53% active | D(2) dopamine receptor (Homo sapiens), P14416;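 active means activation over 3 SD above normal in the single-dose calcium agonist read, cut at about 30% in these data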; further: 0% is about no effect
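Agonism is scored from calcium flux in a force-coupled, inducible HEK293 cell line expressing D2, read kinetically for 180 s after compound addition against dopamine controls.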
* hit, by the source's call; ? = inconclusive; nt = no result shown. Shown are actives, neighbours in structure and some others; about 2.4% of the full set was active somewhere.

SMILES	D2 PAM-1	D2 ag-1	D2 PAM-2	D2 antagonist	D2 ag-2
COC(=O)C1=C(c2ccc(C(C)=O)cc2)C[C@@H]2CC[C@H]1N2C(=O)NC(C)C	-3.1	1.1	-5.9	52.2*	-0.1
O=[N+]([O-])c1ccc(N2CCNCC2)cc1NCc1ccco1	-30.4	-0.7	-23.9	61.3*	-0.6
CCCC1=C(C(=O)OCC)C2(C(=O)Nc3ccc(C)cc32)C(C#N)=C(N)O1 (stereo not given)	?	4.8	19.3	6.8	-0.2
CC(C)N1CCN(Cc2cccc([N+](=O)[O-])c2)CC1	-7.9	-3.0	nt	-3.2	-0.6
CCc1nn(CC(=O)N2CCC3(CC2)OCCO3)c(=O)c2cc3ccccc3n12	-1.6	2.8	-12.1	-5.0	31.8*
CCc1ccc(-n2nc(C)c3c2NC(=O)CSC3c2ccc(OC)cc2OC)cc1 (stereo not given)	nt	nt	-18.9	nt	-1.1
CCC1C2Cn3c(nc4ccccc43)C1N(C)O2 (stereo not given)	0.7	-1.8	33.9*	10.5	-0.1
Cc1ccc(-n2c(/C=C/c3cc(Br)cs3)nc3ccccc3c2=O)cc1	nt	nt	4.6	nt	0.6
COc1ccc(Cl)cc1NC(=O)CN1C(=O)CN=C(c2ccccc2)c2cc(Cl)ccc21	nt	nt	-0.5	nt	0.7
O=[N+]([O-])c1cccc(CN2CCN(Cc3ccc(Cl)cc3)CC2)c1	-20.9	-2.5	-19.0	50.5*	-0.3
CSc1ccccc1C(=O)C1CCCN(Cc2ccn[nH]2)C1 (stereo not given)	-3.2	-1.2	-20.0	48.4*	21.9
CCCCC1(CN2CCCC2=O)C(=O)NC(=O)NC1=O	-4.4	-0.7	0.6	44.6*	0.2
Oc1ccc(C[C@H]2NCCc3cc(O)c(O)cc32)cc1O	-22.4	6.9	-37.3	84.8*	5.4
O=[N+]([O-])c1ccc(N2CCCCCC2)c2nonc12	-8.0	-3.8	-19.6	10.9	84.7*
CS(=O)(=O)Nc1ccc(Cc2noc(-c3ccc4[nH]cc(CCN)c4c3)n2)cc1	nt	nt	-5.8	40.2*	9.3
CC(C)N1CCN(c2ccc(O)cc2)CC1	-11.4	9.6	-27.4	14.7	1.1
CC1CCC2C(C)C(=O)OC3OC4(C)CCC1C32OO4 (stereo not given)	62.4*	?	12.7	-2.5	0.2
CN1C(=O)N(C)C(=O)C2(Sc3ccccc3C2=O)C1=O	-4.6	-2.2	-2.4	-8.6	0.0
Cc1cc(C)cc(N2C(=O)NC(=O)/C(=C\c3cccn3-c3ccccc3)C2=O)c1	-1.5	-3.0	19.1	-6.3	4.3
O=c1c2ccccc2nc(/C=C/c2ccccc2O)n1-c1ccc(Br)cc1	nt	nt	1.8	nt	0.1
CCCC12CN3CC(C)(CN(C1)C3c1c(C)[nH]c(=O)[nH]c1=O)C2=O (stereo not given)	nt	nt	5.0	nt	-1.0
C[C@@H]1CC[C@H]2[C@@H](C)C(=O)O[C@@H]3O[C@@]4(C)CC[C@@H]1[C@]32OO4	64.0*	?	9.9	2.6	-0.1
O=[N+]([O-])c1ccc(N2CCCCC2)c2ncccc12	-7.9	-1.6	15.7	-25.9	-0.2
CCCC1=Nc2cc(C(=O)NCCCN(CC)CC)ccc2Sc2ccccc21	nt	nt	-13.2	nt	1.1
Cc1cc(-n2c(/C=C/c3ccc(Br)s3)nc3ccccc3c2=O)ccc1Br	nt	nt	-13.1	nt	nt
CSc1ccc(CN2CCN(Cc3ccccc3Cl)CC2)cc1	-25.8	-3.0	-30.8	69.5*	-4.7
CCNC(=O)NC(=O)C(C)OC(=O)c1c(C)nn(Cc2ccccc2)c1Cl (stereo not given)	-3.2	1.3	1.1	40.4*	-0.5
CN1C[C@H](CO)C=C2c3cccc4[nH]cc(c34)C[C@H]21	8.5	68.5*	1.0	-8.8	0.2
Cc1cc(C)cc(NC(=O)CN2C(=O)CN=C(c3ccccc3)c3cc(Cl)ccc32)c1	nt	nt	-9.3	nt	0.0
COc1cc(C)cc(CN2CC=C(c3ccccc3)CC2)c1O	-21.0	8.1	-30.2	87.9*	-7.9
